Reference: PubChem BioAssay AID1159580 (chemical genetic matrix, 2015)
Where “and” joins values, the source holds several entries; their conditions need not be identical. Equal entries are not always repeated. About 2,000 (36%) of roughly 5,500 compounds were called active. Not shown: some 18% with an inconclusive outcome. Rule as the data show it: active = normalized growth mostly below about 0.91 (no sharp cut-off); inconclusive = no clear call, values can overlap the other calls; inactive = mostly above about 0.92. Some of the results follow.

Assay: chemical genetic growth profiling, strain panel (AID 1159580);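 also: tested at 20 µM; growth read once vehicle control cultures reached saturation at 30 °C; 1 = growth at the plate median or of vehicle wells; lower values mean less growth of the strain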
Settings: S. cerevisiae deletion strains, growth OD

Measured: normalized growth

COC1C(O)C(O)C(O)[C@@H](O)C1O (some centres undefined)
inactive: locus YAL013W, strain DEP1, active compounds read low 1.01 | locus YAL021C, strain ccr4, active compounds read low 0.967 | locus YAL026C, strain drs2, active compounds read low 0.978 | locus YAL030W, strain snc1, active compounds read low 0.976 | locus YBL061C, strain skt5, active compounds read low 0.971 | locus YBR009C, strain hhf1, active compounds read low 0.98 | locus YBR021W, strain FUR4, active compounds read low 1.03 | locus YBR023C, strain chs3, active compounds read low 0.966 | locus YBR171W, strain sec66, active compounds read low 0.978 | locus YBR229C, strain ROT2, active compounds read low 1.01 | locus YBR231C, strain swc5, active compounds read low 0.978 | locus YBR279W, strain paf1, active compounds read low 0.982 | locus YCL011C, strain gbp2, active compounds read low 0.976 | locus YCL016C, strain dcc1, active compounds read low 0.968 | locus YCL029C, strain bik1, active compounds read low 1.02 | locus YCL061C, strain MRC1, active compounds read low 0.97 | locus YCL069W, strain vba3, active compounds read low 0.98 | locus YCR088W, strain abp1, active compounds read low 0.976 | locus YDL005C, strain med2, active compounds read low 0.949 | locus YDL035C, strain GPR1, active compounds read low 1.02 | locus YDL074C, strain BRE1, active compounds read low 1.06 | locus YDL101C, strain DUN1, active compounds read low 1.01 | locus YDL134C, strain PPH21, active compounds read low 1 | locus YDL185W, strain tfp1, active compounds read low 1.01 | locus YDL192W, strain arf1, active compounds read low 1.03 | locus YDR001C, strain nth1, active compounds read low 0.964 | locus YDR069C, strain doa4, active compounds read low 0.981 | locus YDR101C, strain arx1, active compounds read low 1.04 | locus YDR137W, strain rgp1, active compounds read low 0.98 | locus YDR150W, strain NUM1, active compounds read low 1.01 | locus YDR159W, strain sac3, active compounds read low 1.06 | locus YDR162C, strain NBP2, active compounds read low 1.01 | locus YDR195W, strain ref2 1.01 | locus YDR297W, strain sur2, active compounds read low 0.977 | locus YDR318W, strain mcm21, active compounds read low 1.02 | locus YDR334W, strain swr1, active compounds read low 0.966 | locus YDR335W, strain msn5, active compounds read low 0.972 | locus YDR388W, active compounds read low 1.02 | locus YDR392W, strain spt3, active compounds read low 0.909 | locus YDR502C, strain sam2, active compounds read low 1.05 | locus YEL003W, strain gim4, active compounds read low 0.974 | locus YEL037C, strain rad23, active compounds read low 0.968 | locus YEL061C, strain CIN8 (second series), active compounds read low 0.971 | locus YEL061C, strain CIN8, active compounds read low 1.01 | locus YER015W, strain faa2, active compounds read low 0.984 | locus YER016W, strain bim1, active compounds read low 0.977 | locus YER110C, active compounds read low 1.02 | locus YER111C, strain swi4, active compounds read low 0.961 | locus YER155C, strain BEM2 (second series), active compounds read low 0.971 | locus YER155C, strain BEM2, active compounds read low 1.01 | locus YER167W, strain BCK2, active compounds read low 1.01 | locus YFR010W, strain ubp6, active compounds read low 0.951 | locus YGL078C, strain dbp3, active compounds read low 1.02 | locus YGL086W, strain mad1, active compounds read low 1.05 | locus YGL167C, strain pmr1, active compounds read low 0.977 | locus YGL173C, strain kem1, active compounds read low 0.964 | locus YGL227W, strain vid30, active compounds read low 0.973 | locus YGL240W, strain doc1, active compounds read low 1 | locus YGL248W, strain PDE1, active compounds read low 1.01 | locus YGL253W, strain hxk2, active compounds read low 0.966 | locus YGR078C, strain PAC10, active compounds read low 1 | locus YGR135W, strain pre9, active compounds read low 1.01 | locus YGR252W, strain gcn5, active compounds read low 0.972 | locus YHR013C, strain ard1, active compounds read low 0.948 | locus YHR027C, strain rpn1, active compounds read low 0.999 | locus YHR030C, strain SLT2, active compounds read low 0.999 and 0.933 | locus YHR079C, strain IRE1 (second series), active compounds read low 1.03 | locus YHR079C, strain IRE1, active compounds read low 0.925 | locus YHR094C, strain hxt1, active compounds read low 1.04 | locus YHR129C, strain ARP1, active compounds read low 1.01 | locus YHR142W, strain chs7, active compounds read low 0.928 | locus YHR200W, strain rpn10, active compounds read low 1.03 | locus YIL066C, strain RNR3, active compounds read low 1.01 | locus YIL073C, strain SPO22, active compounds read low 1.09 | locus YIL125W, strain kgd1, active compounds read low 1.01 | locus YIR030C, strain dcg1, active compounds read low 1.02 | locus YJL092W, strain hpr5, active compounds read low 0.975 | locus YJL095W, strain BCK1 (second series), active compounds read low 0.975 | locus YJL095W, strain BCK1, active compounds read low 1 | locus YJL115W, strain asf1, active compounds read low 0.971 | locus YJL129C, strain trk1, active compounds read low 0.938 | locus YJL134W, strain LCB3, active compounds read low 0.999 | locus YJL154C, strain vps35, active compounds read low 0.964 | locus YJL164C, strain tpk1, active compounds read low 0.974 | locus YJL166W, strain qcr8, active compounds read low 0.98 | locus YJL168C, strain set2, active compounds read low 1.02 | locus YJL187C, strain SWE1 (second series), active compounds read low 1.01 | locus YJL187C, strain SWE1, active compounds read low 0.977 | locus YJR043C, strain POL32, active compounds read low 0.989
